In PubChem BioAssay AID1159580 (chemical genetic matrix, 2015):
About 2,000 (36%) of roughly 5,500 compounds were called active. Not shown: some 18% with an inconclusive outcome. Cut-off read from the data, not from the text of the source: active = normalized growth mostly below about 0.91 (no sharp cut-off); inconclusive = no clear call, values can overlap the other calls; inactive = mostly above about 0.92. The list shows a part of the results.

Assay: chemical genetic growth profiling, strain panel (AID 1159580);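 note: tested at 20 µM; growth read once vehicle control cultures reached saturation at 30 °C; 1 = growth at the plate median or of vehicle wells; lower values mean less growth of the strain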
Conditions: growth OD

Measured: normalized growth

NCC(=O)c1ccccc1
inactive: S. cerevisiae deletion strains, locus YJR075W, strain HOC1, stronger effect = lower value 1.05 | S. cerevisiae deletion strains, locus YKL009W, strain mrt4, stronger effect = lower value 0.981 | S. cerevisiae deletion strains, locus YKL068W, stronger effect = lower value 1 | S. cerevisiae deletion strains, locus YKL085W, strain MDH1 (second series), stronger effect = lower value 0.988 | S. cerevisiae deletion strains, locus YKL085W, strain MDH1, stronger effect = lower value 0.988 | S. cerevisiae deletion strains, locus YKL160W, strain elf1, stronger effect = lower value 1 | S. cerevisiae deletion strains, locus YKL190W, strain CNB1, stronger effect = lower value 1.02 | S. cerevisiae deletion strains, locus YKR001C, strain vps1, stronger effect = lower value 0.988 | S. cerevisiae deletion strains, locus YKR026C, strain gcn3, stronger effect = lower value 1 | S. cerevisiae deletion strains, locus YKR091W, strain srl3, stronger effect = lower value 0.997 | S. cerevisiae deletion strains, locus YLL001W, strain dnm1, stronger effect = lower value 1 | S. cerevisiae deletion strains, locus YLL026W, stronger effect = lower value 1 | S. cerevisiae deletion strains, locus YLL041C, strain sdh2, stronger effect = lower value 1 | S. cerevisiae deletion strains, locus YLR027C, strain aat2, stronger effect = lower value 0.997 | S. cerevisiae deletion strains, locus YLR039C, strain RIC1, stronger effect = lower value 1.03 | S. cerevisiae deletion strains, locus YLR058C, strain SHM2, stronger effect = lower value 1.02 | S. cerevisiae deletion strains, locus YLR102C, strain apc9, stronger effect = lower value 0.988 | S. cerevisiae deletion strains, locus YLR113W, strain HOG1, stronger effect = lower value 1.07 | S. cerevisiae deletion strains, locus YLR221C, strain rsa3, stronger effect = lower value 1.02 | S. cerevisiae deletion strains, locus YLR258W, strain gsy2, stronger effect = lower value 0.977 | S. cerevisiae deletion strains, locus YLR262C, strain YPT6 (second series), stronger effect = lower value 1.03 | S. cerevisiae deletion strains, locus YLR262C, strain YPT6, stronger effect = lower value 1.02 | S. cerevisiae deletion strains, locus YLR268W, strain sec22, stronger effect = lower value 0.986 | S. cerevisiae deletion strains, locus YLR320W, strain mms22, stronger effect = lower value 0.991 | S. cerevisiae deletion strains, locus YLR330W, strain CHS5, stronger effect = lower value 1.02 | S. cerevisiae deletion strains, locus YLR342W, strain FKS1 (second series), stronger effect = lower value 0.988 | S. cerevisiae deletion strains, locus YLR342W, strain FKS1, stronger effect = lower value 0.992 | S. cerevisiae deletion strains, locus YLR357W, strain rsc2, stronger effect = lower value 0.966 | S. cerevisiae deletion strains, locus YLR370C, strain arc18, stronger effect = lower value 1.01 | S. cerevisiae deletion strains, locus YLR371W, strain rom2, stronger effect = lower value 0.993 | S. cerevisiae deletion strains, locus YLR384C, strain iki3, stronger effect = lower value 1.01 | S. cerevisiae deletion strains, locus YLR418C, strain cdc73, stronger effect = lower value 1 | S. cerevisiae deletion strains, locus YML016C, strain PPZ1, stronger effect = lower value 1.02 | S. cerevisiae deletion strains, locus YML032C, strain rad52, stronger effect = lower value 0.986 | S. cerevisiae deletion strains, locus YML120C, strain ndi1, stronger effect = lower value 0.989 | S. cerevisiae deletion strains, locus YML124C, strain tub3, stronger effect = lower value 0.993 | S. cerevisiae deletion strains, locus YMR058W, strain fet3, stronger effect = lower value 1.01 | S. cerevisiae deletion strains, locus YMR078C, strain ctf18, stronger effect = lower value 1 | S. cerevisiae deletion strains, locus YMR125W, strain sto1, stronger effect = lower value 1.01 | S. cerevisiae deletion strains, locus YMR129W, stronger effect = lower value 1 | S. cerevisiae deletion strains, locus YMR205C, strain PFK2, stronger effect = lower value 1.01 | S. cerevisiae deletion strains, locus YMR223W, strain ubp8, stronger effect = lower value 0.987 | S. cerevisiae deletion strains, locus YMR231W, strain pep5, stronger effect = lower value 0.992 | S. cerevisiae deletion strains, locus YMR263W, strain SAP30, stronger effect = lower value 1.04 | S. cerevisiae deletion strains, locus YMR307W, strain GAS1, stronger effect = lower value 1.02 | S. cerevisiae deletion strains, locus YNL067W, strain RPL9B, stronger effect = lower value 1.04 | S. cerevisiae deletion strains, locus YNL071W, strain lat1, stronger effect = lower value 0.998 | S. cerevisiae deletion strains, locus YNL128W, strain TEP1, stronger effect = lower value 1.05 | S. cerevisiae deletion strains, locus YNL153C, strain GIM3, stronger effect = lower value 1.02 | S. cerevisiae deletion strains, locus YNL183C, strain NPR1, stronger effect = lower value 0.995 | S. cerevisiae deletion strains, locus YNL209W, strain ssb2, stronger effect = lower value 1 | S. cerevisiae deletion strains, locus YNL233W, strain BNI4, stronger effect = lower value 1.02 | S. cerevisiae deletion strains, locus YNL248C, strain rpa49, stronger effect = lower value 0.99 | S. cerevisiae deletion strains, locus YNL250W, strain rad50, stronger effect = lower value 0.985 | S. cerevisiae deletion strains, locus YNL271C, strain bni1, stronger effect = lower value 0.986 | S. cerevisiae deletion strains, locus YNL298W, strain CLA4, stronger effect = lower value 0.994 | S. cerevisiae deletion strains, locus YNL307C, strain MCK1, stronger effect = lower value 0.987 | S. cerevisiae deletion strains, locus YNL322C, strain KRE1 (second series), stronger effect = lower value 0.989 | S. cerevisiae deletion strains, locus YNL322C, strain KRE1, stronger effect = lower value 1.03 | S. cerevisiae deletion strains, locus YNR049C, strain mso1, stronger effect = lower value 1.02 | S. cerevisiae deletion strains, locus YNR052C, strain pop2, stronger effect = lower value 0.995 | S. cerevisiae deletion strains, locus YOL006C, strain TOP1, stronger effect = lower value 1.09 | S. cerevisiae deletion strains, locus YOL012C, strain htz1 1.45 | S. cerevisiae deletion strains, locus YOL147C, strain pex11, stronger effect = lower value 0.993 | S. cerevisiae deletion strains, locus YOR001W, strain rrp6, stronger effect = lower value 1.01 | S. cerevisiae deletion strains, locus YOR061W, strain CKA2, stronger effect = lower value 1.01 | S. cerevisiae deletion strains, locus YOR069W, strain VPS5, stronger effect = lower value 1.01 | S. cerevisiae deletion strains, locus YOR070C, strain gyp1, stronger effect = lower value 1 | S. cerevisiae deletion strains, locus YOR080W, strain dia2, stronger effect = lower value 0.995 | S. cerevisiae deletion strains, locus YOR083W, strain WHI5, stronger effect = lower value 0.994 | S. cerevisiae deletion strains, locus YOR106W, strain vam3, stronger effect = lower value 1.02 | S. cerevisiae deletion strains, locus YOR136W, strain idh2, stronger effect = lower value 0.991 | S. cerevisiae deletion strains, locus YOR144C, strain elg1, stronger effect = lower value 0.999 | S. cerevisiae deletion strains, locus YOR184W, strain ser1, stronger effect = lower value 0.983 | S. cerevisiae deletion strains, locus YOR231W, strain MKK1, stronger effect = lower value 1.08 | S. cerevisiae deletion strains, locus YOR265W, strain rbl2, stronger effect = lower value 1.01 | S. cerevisiae deletion strains, locus YOR270C, strain vph1, stronger effect = lower value 1.06 | S. cerevisiae deletion strains, locus YOR290C, strain snf2, stronger effect = lower value 0.998 | S. cerevisiae deletion strains, locus YOR316C, strain cot1, stronger effect = lower value 0.992 | S. cerevisiae deletion strains, locus YPL051W, strain arl3, stronger effect = lower value 1.01 | S. cerevisiae deletion strains, locus YPL055C, strain LGE1, stronger effect = lower value 1.06 | S. cerevisiae deletion strains, locus YPL078C, strain atp4, stronger effect = lower value 1.02 | S. cerevisiae deletion strains, locus YPL106C, strain sse1, stronger effect = lower value 0.973 | S. cerevisiae deletion strains, locus YPL240C, strain hsp82, stronger effect = lower value 0.996 | S. cerevisiae deletion strains, locus YPL241C, strain CIN2, stronger effect = lower value 1.02 | S. cerevisiae deletion strains, locus YPL256C, strain CLN2, stronger effect = lower value 1.05 | S. cerevisiae deletion strains, locus YPR119W, strain clb2, stronger effect = lower value 0.996 | S. cerevisiae deletion strains, locus YPR141C, strain kar3, stronger effect = lower value 0.993 | S. cerevisiae deletion strains, locus YPR163C, strain tif3, stronger effect = lower value 0.99 | S. cerevisiae deletion strains, locus YPR167C, strain met16, stronger effect = lower value 0.991 | S. cerevisiae deletion strains, strain wtn01, stronger effect = lower value 0.987 | S. cerevisiae strains, strain wild type, stronger effect = lower value 1.01
